From PubChem BioAssay
Records with an inconclusive call do not appear. The source made the active and inactive calls. Unless noted, cut-off not given; nearly all actives show AC50 up to about 26 µM.

Legend:
[1] = growth inhibition of DIPG glioma cells, dose response, cell-based, SU-DIPG-XVII, MIPE5.0, CellTiter-Glo, qHTS (AID 1347060); settings: SU-DIPG-XVII viability, CellTiter-Glo ATP luminescence;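 on AC50: cells exposed to compound for 48 hours before viability readout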
[2] = growth inhibition of DIPG glioma cells, dose response, cell-based, SU-DIPG-XIII, MIPE5.0, CellTiter-Glo, qHTS (AID 1347064; cut-off not given, nearly all actives have AC50 up to about 23 µM;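 on AC50: cells exposed to compound for 48 hours before the viability read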); settings: SU-DIPG-XIII viability, CellTiter-Glo ATP luminescence
[3] = viability loss in pontine glioma line – cell-based, SU-DIPG-XXV, MIPE5.0, CellTiter-Glo, qHTS, dose response (AID 1347065); settings: CellTiter-Glo ATP luminescence;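 further: cells exposed to compound for 48 hours before ATP readout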
[4] = JHH-DIPG-1 glioma cell viability, MIPE5.0 library, CellTiter-Glo luminescence, qHTS (AID 1347067); settings: JHH-DIPG-1 glioma viability, CellTiter-Glo ATP luminescence;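 further: cells exposed to compound for 48 hours before readout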
[5] = SU-DIPG-XXV glioma cell viability, MIPE5.0 library, qHTS (AID 1347068; cut-off not given, nearly all actives have IC50 up to about 30 µM;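 on IC50: cells exposed to compound for 48 hours before viability readout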)

Cc1cc(C(=O)Nc2cc(Nc3ccc4c(/C=C/c5ccccn5)n[nH]c4c3)ccc2F)n(C)n1
active: AC50 [1] 8.33 µM | AC50 [2] 7.42 µM | AC50 [3] 3.72 µM | AC50 [4] 16.6 µM

O=C(NOCCO)c1cc(CN2OCCCC2=O)c(F)c(F)c1Nc1ccc(I)cc1F
active: AC50 [1] 0.332 µM | AC50 [2] 0.148 µM | AC50 [3] 0.417 µM | AC50 [4] 0.148 µM

NC(=O)c1cccc2c(NC(CN3CCC3)c3ccc(Cl)c(C(F)(F)F)c3)ncnc12 (centres undefined)
active: AC50 [1] 11.8 µM | AC50 [2] 3.72 µM | AC50 [3] 2.95 µM | AC50 [4] 11.8 µM

CC[C@@H](C)Nc1cc(C(=O)NC2CC3CCC(C2)N3c2ccc(C(=O)C3CC3)cn2)c(C)cc1C(N)=O (some centres undefined)
active: AC50 [1] 0.148 µM | AC50 [2] 0.209 µM | AC50 [3] 0.186 µM | AC50 [4] 0.209 µM

COCCNCc1ccc(-c2cc3nccc(Oc4ccc(NC(=O)C5(C(=O)Nc6ccc(F)cc6)CC5)cc4F)c3s2)nc1
active: AC50 [1] 7.42 µM | AC50 [2] 5.25 µM | AC50 [3] 4.68 µM | AC50 [4] 8.33 µM

COc1cc(-c2cn(C)c(=O)c3cnccc23)cc(OC)c1CN(C)C
inactive: outcome [1] | outcome [2] | outcome [3] | outcome [4] | outcome [5]

NS(=O)(=O)Oc1ccc2c3c(c(=O)oc2c1)CCCCC3
inactive: outcome [1] | outcome [2] | outcome [3] | outcome [4]

O=c1cc(N2CCOCC2)oc2c(-c3ccc4c(c3)OCCO4)csc12
active: AC50 [1] 5.25 µM | AC50 [2] 6.61 µM | AC50 [3] 8.33 µM | AC50 [4] 7.42 µM

Cc1ncc(NC(=O)c2cccc(C(F)(F)F)c2)cc1-c1cnc(OC2CCOCC2)c(N2CCOCC2)c1
active: AC50 [1] 9.34 µM | AC50 [2] 5.25 µM | AC50 [3] 14.8 µM | AC50 [4] 4.68 µM | IC50 [5] 18.6 µM

CC(C)(O)CS(=O)(=O)Nc1ccc2c(c1)CCN(C(=O)COc1cccnc1)C2
active: AC50 [1] 0.263 µM | AC50 [2] 0.0372 µM | AC50 [3] 0.0833 µM | AC50 [4] 0.0468 µM

C=CC(=O)Nc1cccc(Oc2nc(Nc3ccc(N4CCN(C)CC4)c(F)c3)nc3[nH]ccc23)c1
active: AC50 [1] 2.63 µM | AC50 [2] 5.25 µM | AC50 [3] 1.86 µM | AC50 [4] 9.34 µM | IC50 [5] 0.833 µM

CC1Oc2cc(cnc2N)-c2c(nn(C)c2C#N)CN(C)C(=O)c2ccc(F)cc21 (centres undefined)
active: AC50 [1] 14.8 µM | AC50 [2] 6.61 µM | AC50 [3] 7.42 µM
inactive: outcome [4]

O=C(NOCCO)c1ccc2cncn2c1Nc1ccc(I)cc1F
active: AC50 [1] 0.148 µM | AC50 [2] 0.148 µM | AC50 [3] 0.332 µM | AC50 [4] 0.105 µM

C[C@@H]1COCCN1c1cc(=O)n2c(n1)N(Cc1cncc(Cl)c1)[C@H](C(F)(F)F)CC2
inactive: outcome [1] | outcome [2] | outcome [3] | outcome [4] | outcome [5]

CC(C)(C)C(=O)CN1C(=O)[C@H](NC(=O)Nc2cccc(C(=O)O)c2)CN(C2CCCCC2)c2ccccc21
inactive: outcome [1] | outcome [2] | outcome [3] | outcome [4] | outcome [5]

CC1(C)OCCn2c1nc1c(N3CCOCC3)nc(-c3cnc(N)nc3)nc12
active: AC50 [1] 3.72 µM | AC50 [2] 1.86 µM | AC50 [3] 1.48 µM | AC50 [4] 1.32 µM

CC(C)NC(=O)C1CCC(n2c(NC(=O)c3ccc(F)cc3)nc3ccc(CN4CCC(C(C)(C)O)CC4)cc32)CC1 (centres undefined)
inactive: outcome [4]
active: AC50 [1] 9.1 µM | AC50 [2] 7.23 µM | AC50 [3] 6.45 µM

CCOC(=N)c1nc2ccc3ncnc(Nc4cc(F)c(F)cc4Cl)c3c2s1
active: AC50 [1] 16.6 µM | AC50 [2] 16.6 µM | AC50 [3] 11.8 µM | AC50 [4] 14.8 µM

C[C@@H]1CCN(C(=O)N2CCCC2)C[C@@H]1N(C)c1ncnc2[nH]ccc12
inactive: outcome [1] | outcome [2] | outcome [3] | outcome [4] | outcome [5]

O=c1sn(-c2cccc3ccccc23)c(=O)n1Cc1ccccc1
active: AC50 [1] 23.5 µM | AC50 [2] 13.2 µM | AC50 [3] 14.8 µM | AC50 [4] 3.72 µM

CCc1nc(C(N)=O)c(Nc2ccc(N3CCC(N4CCN(C)CC4)CC3)c(OC)c2)nc1NC1CCOCC1
active: AC50 [1] 2.35 µM | AC50 [2] 1.18 µM | AC50 [3] 0.833 µM | AC50 [4] 0.934 µM

Nc1nc(Nc2ccc3c(c2)CC[C@@H](N2CCCC2)CC3)nn1-c1cc2c(nn1)-c1ccccc1CCC2
active: AC50 [1] 9.34 µM | AC50 [2] 16.6 µM | AC50 [3] 6.61 µM | AC50 [4] 20.9 µM | IC50 [5] 26.3 µM

CS(=O)(=O)N1CCC(NC(=O)c2[nH]ncc2NC(=O)c2c(Cl)cccc2Cl)CC1
active: AC50 [1] 3.32 µM | AC50 [2] 4.17 µM | AC50 [3] 4.17 µM | AC50 [4] 4.17 µM | IC50 [5] 4.68 µM

CNS(=O)(=O)Nc1nccc(Cc2c(C)c3ccc(Oc4ncccn4)cc3oc2=O)c1F
active: AC50 [1] 1.48 µM | AC50 [2] 1.18 µM | AC50 [3] 2.35 µM | AC50 [4] 1.05 µM

COc1cc(C(=O)O)ccc1NC(=O)[C@@H]1N[C@@H](CC(C)(C)C)[C@](C#N)(c2ccc(Cl)cc2F)[C@H]1c1cccc(Cl)c1F
active: AC50 [1] 6.61 µM | AC50 [2] 14.8 µM | AC50 [3] 9.34 µM | AC50 [4] 11.8 µM

Cn1nccc1Nc1nccc(-c2ccn([C@H](CO)c3ccc(Cl)c(F)c3)c(=O)c2)n1
active: AC50 [1] 18.6 µM | AC50 [2] 10.5 µM | AC50 [3] 18.6 µM | AC50 [4] 1.48 µM

CC#CC(=O)N1CCC[C@H]1c1nc(-c2ccc(C(=O)Nc3ccccn3)cc2)c2c(N)nccn12
inactive: outcome [1] | outcome [2] | outcome [3] | outcome [4]

NC(CC1c2ccccc2Oc2ccccc21)(C(=O)O)C1CC1C(=O)O (centres undefined)
inactive: outcome [1] | outcome [2] | outcome [3] | outcome [4] | outcome [5]

CCCCCCCOc1ccc(CCC(N)(CO)CO)cc1C(F)(F)F
active: AC50 [1] 8.33 µM | AC50 [2] 8.33 µM | AC50 [3] 9.34 µM | AC50 [4] 8.33 µM

CC(C)c1cc(CNc2nc(Nc3cc(C4CC4)[nH]n3)cc(N3CCN(C)CC3)n2)on1
active: AC50 [1] 0.186 µM | AC50 [2] 0.166 µM | AC50 [3] 0.0833 µM | AC50 [4] 0.468 µM | IC50 [5] 0.525 µM

O=C(NO)c1cnc(N2C[C@H]3C[C@@H]2CN3c2cc(C(F)(F)F)ccn2)nc1
active: AC50 [1] 2.63 µM | AC50 [2] 1.18 µM | AC50 [3] 0.742 µM | AC50 [4] 1.48 µM

COc1nc(OCc2cccc(-c3ccccc3)c2C)ccc1CNCCNC(C)=O
active: AC50 [1] 7.42 µM | AC50 [2] 8.33 µM | AC50 [3] 9.34 µM | AC50 [4] 9.34 µM | IC50 [5] 14.8 µM

CN1CCN(Cc2ccc(Nc3ncc(Cl)c(Nc4ccccc4S(=O)(=O)N(C)C)n3)cc2)CC1
active: AC50 [1] 0.191 µM | AC50 [2] 0.241 µM | AC50 [3] 0.135 µM | AC50 [4] 0.382 µM | IC50 [5] 0.382 µM

COC(=O)N(CC(=O)O)Cc1cccc(OCc2nc(-c3ccc(Cl)cc3)oc2C)c1
inactive: outcome [1] | outcome [2] | outcome [3] | outcome [4] | outcome [5]

C=CCN1C[C@H](C(=O)N(CCCN(C)C)C(=O)NCC)CC2c3cccc4[nH]cc(c34)C[C@H]21 (some centres undefined)
inactive: outcome [1] | outcome [2] | outcome [3] | outcome [4] | outcome [5]

CN1C(=O)[C@@H](NC(=O)c2cc(Cc3ccccc3)on2)COc2ccccc21
inactive: outcome [1] | outcome [2] | outcome [3] | outcome [4] | outcome [5]

CC(=O)N1CCC[C@H]1C(=O)N[C@@H](Cc1cnc[nH]1)C(=O)N[C@@H](CO)C(=O)N[C@@H](CS)C(=O)N[C@@H](CC(N)=O)C(N)=O
inactive: outcome [1] | outcome [2] | outcome [3] | outcome [4] | outcome [5]

O=C(COCC(=O)N1CCN(C(c2ccccc2)c2ccccc2)CC1)Nc1ccc(Cl)cc1C(=O)O
inactive: outcome [1] | outcome [2] | outcome [3] | outcome [4] | outcome [5]

CC(C)N(CCCNC(=O)Nc1ccc(C(C)(C)C)cc1)C[C@H]1O[C@@H](n2ccc3c(N)ncnc32)[C@H](O)[C@@H]1O
inactive: outcome [1] | outcome [2] | outcome [3] | outcome [4] | outcome [5]

CC(C)Nc1cc(-c2c[nH]c(C(=O)N[C@H](CO)c3cccc(Cl)c3)c2)c(Cl)cn1
active: AC50 [1] 1.48 µM | AC50 [2] 4.17 µM | AC50 [3] 3.32 µM | AC50 [4] 1.66 µM | IC50 [5] 14.8 µM

CN(C)CCNC(=O)COc1c2cccc1Cc1cccc(c1OCC(=O)NCCN(C)C)Cc1cccc(c1OCC(=O)NCCN(C)C)Cc1cccc(c1OCC(=O)NCCN(C)C)C2
inactive: outcome [1] | outcome [2] | outcome [3] | outcome [4] | outcome [5]

O=C1NC(=O)C(c2cnc3ccccn23)=C1c1cn2c3c(cc(F)cc13)CN(C(=O)N1CCCCC1)CC2
active: AC50 [1] 1.86 µM | AC50 [2] 16.6 µM | AC50 [3] 18.6 µM | AC50 [4] 20.9 µM | IC50 [5] 20.9 µM

CN1CCN(c2ccc(Nc3ncc4cc(C#N)c(=O)n(C5CCCC5)c4n3)cc2)CC1
active: AC50 [1] 3.72 µM | AC50 [2] 8.33 µM | AC50 [3] 5.25 µM | AC50 [4] 10.5 µM | IC50 [5] 4.17 µM

NC[C@@](O)(c1ccc(Cl)cc1)c1ccc(-c2cn[nH]c2)cc1
inactive: outcome [1]
active: AC50 [2] 18.6 µM | AC50 [3] 13.2 µM | AC50 [4] 26.3 µM | IC50 [5] 23.5 µM
